Measured values: PubChem BioAssay AID1159580 (chemical genetic matrix, 2015)
Screen size: about 5,500 compounds; about 2,000 (36%) were called active. Not shown: some 18% with an inconclusive outcome. Cut-off read from the data, not from the text of the source: active = normalized growth mostly below about 0.91 (no sharp cut-off); inconclusive = no clear call, values can overlap the other calls; inactive = mostly above about 0.92. Some of the results follow.

Assay: chemical genetic growth profiling, strain panel (AID 1159580);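 note: tested at 20 µM; growth read once vehicle control cultures reached saturation at 30 °C; 1 = growth at the plate median or of vehicle wells; lower values mean less growth of the strain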
Details: S. cerevisiae deletion strains, growth OD

Measured: normalized growth

Oc1c(Cl)cc(Cl)cc1C=Nc1ccc(Sc2ccccc2)nc1Sc1ccccc1
inactive: locus YAR019C, strain CDC15, active compounds read low 0.938 | locus YBL105C, strain PKC1, active compounds read low 0.958 | locus YBR135W, strain CKS1, active compounds read low 0.954 | locus YBR136W, strain MEC1, active compounds read low 0.954 | locus YBR160W, strain CDC28, active compounds read low 0.954 | locus YDL017W, strain CDC7, active compounds read low 0.956 | locus YDL028C, strain MPS1, active compounds read low 0.922 | locus YDL101C, strain DUN1, active compounds read low 0.97 | locus YDL108W, strain KIN28, active compounds read low 0.945 | locus YDL132W, strain cdc53, active compounds read low 0.95 | locus YDR052C, strain DBF4, active compounds read low 0.968 | locus YDR054C, strain cdc34, active compounds read low 0.95 | locus YDR226W, strain ADK1, active compounds read low 0.956 | locus YER123W, strain YCK3, active compounds read low 0.7 | locus YFL009W, strain cdc4, active compounds read low 0.945 | locus YFL029C, strain CAK1, active compounds read low 0.943 | locus YFR003C, strain YPI1, active compounds read low 0.955 | locus YFR019W, strain FAB1, active compounds read low 0.916 | locus YFR028C, strain CDC14, active compounds read low 0.942 | locus YGR052W, strain FMP48, active compounds read low 0.616 | locus YIL147C, strain SLN1, active compounds read low 0.939 | locus YJL128C, strain PBS2, active compounds read low 0.913 | locus YJR016C, strain ILV3, active compounds read low 0.961 | locus YJR066W, strain TOR1 (second series), active compounds read low 0.771 | locus YKL193C, strain SDS22, active compounds read low 0.945 | locus YKL203C, strain TOR2, active compounds read low 0.748 | locus YML070W, strain DAK1, active compounds read low 0.727 | locus YMR001C, strain CDC5, active compounds read low 0.943 | locus YMR277W, strain FCP1, active compounds read low 0.929 | locus YNL006W, strain LST8, active compounds read low 0.942 | locus YNL161W, strain CBK1, active compounds read low 0.957 | locus YNL183C, strain NPR1, active compounds read low 0.606 | locus YNL207W, strain RIO2, active compounds read low 0.962 | locus YNL222W, strain SSU72, active compounds read low 0.938 | locus YOL078W, strain AVO1, active compounds read low 0.955 | locus YOL136C, strain PFK27, active compounds read low 0.693 | locus YOR329C, strain SCD5, active compounds read low 0.948 | locus YPL209C, strain IPL1, active compounds read low 0.951 | locus YPR025C, strain CCL1, active compounds read low 0.95 | locus YPR106W, strain ISR1, active compounds read low 0.956 | locus YPR111W, strain DBF20, active compounds read low 0.941 | strain NNK1, active compounds read low 0.965 | strain TSCII, active compounds read low 0.95
active: locus YDL214C, strain PRR2, active compounds read low 0.675 | locus YDR477W, strain SNF1, active compounds read low 0.6 | locus YER133W, strain GLC7, active compounds read low 0.635 | locus YGR040W, strain KSS1, active compounds read low 0.684 | locus YGR092W, strain DBF2, active compounds read low 0.217 | locus YHR030C, strain SLT2, active compounds read low 0.322 | locus YHR079C, strain IRE1, active compounds read low 0.472 | locus YHR082C, strain KSP1, active compounds read low 0.599 | locus YHR205W, strain SCH9, active compounds read low 0.462 | locus YJL095W, strain BCK1, active compounds read low 0.414 | locus YJL157C, strain FAR1, active compounds read low 0.56 | locus YJR066W, strain TOR1, active compounds read low 0.482 | locus YKL048C, strain ELM1, active compounds read low 0.734 | locus YKL067W, strain YNK1, active compounds read low 0.584 | locus YKL101W, strain HSL1, active compounds read low 0.674 | locus YLR113W, strain HOG1, active compounds read low 0.667 | locus YLR133W, strain CKI1, active compounds read low 0.585 | locus YLR403W, strain SFP1, active compounds read low 0.49 | locus YMR205C, strain PFK2 (second series), active compounds read low 0.59 | locus YNL020C, strain ARK1, active compounds read low 0.566 | locus YNL307C, strain MCK1 (second series), active compounds read low 0.517 | locus YOR061W, strain CKA2, active compounds read low 0.392 | locus YOR119C, strain RIO1, active compounds read low 0.652 | locus YOR231W, strain MKK1, active compounds read low 0.509 | locus YPL031C, strain PHO85, active compounds read low 0.598 | locus YPL153C, strain RAD53, active compounds read low 0.535 | locus YPL204W, strain HRR25, active compounds read low 0.577 | locus YPL256C, strain CLN2, active compounds read low 0.619
